This is part of a sample that, as a whole, favours compounds with a hit. Of some 83,000 tested, about 20% had one in any assay.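 Assay: single dose, 48 h. Readout: percent growth (0 = no net growth; negative = cell death). Active: <10.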 Activity calls are given as the source filed them.
Columns and labels:
Assay in all cases: NCI-60 one-dose screen, 48 h (100 = growth as untreated, 0 = no growth, -100 = all killed)
Settings in all cases: 10 µM
SK-MEL-2 melanoma = test system: SK-MEL-2 melanoma
EKVX NSCLC = test system: EKVX NSCLC
SN12C renal = test system: SN12C renal
TK-10 renal = test system: TK-10 renal
ACHN renal = test system: ACHN renal
CAKI-1 renal = test system: CAKI-1 renal
A498 renal = test system: A498 renal
CCRF-CEM leukemia = test system: CCRF-CEM leukemia
MOLT-4 leukemia = test system: MOLT-4 leukemia
UO-31 renal = test system: UO-31 renal

Measured: growth

COc1ccc2c(c1)C(CC(=O)NN)CCC2 (configuration not stated)
inactive: SK-MEL-2 melanoma 108% | EKVX NSCLC 109% | SN12C renal 104% | TK-10 renal 98.7% | ACHN renal 99.6% | CAKI-1 renal 91.2% | A498 renal 93.2% | CCRF-CEM leukemia 100% | MOLT-4 leukemia 86.8%

CN(C)CCOc1ccc(-c2nc3sccn3c2-c2ccnc(S(C)(=O)=O)n2)cc1
inactive: SK-MEL-2 melanoma 111% | EKVX NSCLC 102% | SN12C renal 101% | UO-31 renal 97.1% | ACHN renal 106% | CAKI-1 renal 98.8% | A498 renal 96.3% | CCRF-CEM leukemia 91% | MOLT-4 leukemia 109%

COc1ccccc1N1CCCSC1=Nc1ccccc1
inactive: SK-MEL-2 melanoma 121% | EKVX NSCLC 110% | SN12C renal 91.6% | UO-31 renal 81.2% | ACHN renal 114% | A498 renal 99.8% | CCRF-CEM leukemia 67.6% | MOLT-4 leukemia 62.1%

Fc1ccc(C(c2ccc(F)cc2)C(Cl)Cl)cc1
inactive: SK-MEL-2 melanoma 97.1% | EKVX NSCLC 101% | SN12C renal 108% | TK-10 renal 110% | ACHN renal 102% | CAKI-1 renal 96.8% | CCRF-CEM leukemia 93.7% | MOLT-4 leukemia 94.2%

COC1=CC(=O)OC(c2ccc(OC)cc2)C1 (configuration not stated)
inactive: SK-MEL-2 melanoma 98.9% | EKVX NSCLC 96.1% | SN12C renal 99.3% | TK-10 renal 104% | ACHN renal 103% | CAKI-1 renal 85.8% | A498 renal 96.4% | CCRF-CEM leukemia 107% | MOLT-4 leukemia 101%

Cc1ccc(C2NC(=S)N3C(c4ccc(C)cc4)NC(=S)N23)cc1 (configuration not stated)
active: SK-MEL-2 melanoma -32.9%
inactive: EKVX NSCLC 43.1% | SN12C renal 52.5% | UO-31 renal 12.7% | ACHN renal 63.4% | A498 renal 49.6% | CCRF-CEM leukemia 12.3% | MOLT-4 leukemia 24.8%

Cc1ccc(C(C)C)c(O)c1NC(=O)OC(C)C
inactive: SK-MEL-2 melanoma 96.6% | EKVX NSCLC 92.3% | SN12C renal 91.9% | TK-10 renal 116% | CAKI-1 renal 121% | A498 renal 91.5% | CCRF-CEM leukemia 104% | MOLT-4 leukemia 122%

Clc1ccc(Cc2ccncc2)cc1
inactive: SK-MEL-2 melanoma 121% | EKVX NSCLC 101% | SN12C renal 95.4% | TK-10 renal 130% | CAKI-1 renal 130% | A498 renal 104% | CCRF-CEM leukemia 104% | MOLT-4 leukemia 114%

COc1cc(C2CC(c3ccc4c(c3)OCO4)=NN2c2ccccc2)cc(OC)c1OC (configuration not stated)
inactive: SK-MEL-2 melanoma 108% | EKVX NSCLC 89.4% | SN12C renal 90.9% | TK-10 renal 112% | CAKI-1 renal 75.4% | A498 renal 97.9% | CCRF-CEM leukemia 80.8% | MOLT-4 leukemia 82.3%

O=C1/C(=C/c2ccc3c(c2)OCO3)SC(=S)N1C1c2ccccc2Oc2ccccc21
inactive: SK-MEL-2 melanoma 115% | EKVX NSCLC 96.8% | UO-31 renal 74.2% | TK-10 renal 101% | ACHN renal 91.2% | CAKI-1 renal 92.8% | A498 renal 101% | CCRF-CEM leukemia 86.7% | MOLT-4 leukemia 96.5%

COc1ccc2c(c1)CC=C1[C@@H]2CC[C@]2(C)C(=O)/C(=N/O)C[C@@H]12
inactive: SK-MEL-2 melanoma 115% | EKVX NSCLC 76.6% | SN12C renal 82.7% | TK-10 renal 92.7% | ACHN renal 74.4% | CCRF-CEM leukemia 33.1% | MOLT-4 leukemia 63.3%
active: CAKI-1 renal 6.9%

CCN(CC)CCOC(=O)c1cc(OCc2ccccc2)c(OCc2ccccc2)c(OCc2ccccc2)c1
inactive: SK-MEL-2 melanoma 78.5% | EKVX NSCLC 47.7% | UO-31 renal 50.7% | TK-10 renal 78.3% | ACHN renal 71.9% | CAKI-1 renal 50.4% | A498 renal 68.8% | CCRF-CEM leukemia 37%
active: MOLT-4 leukemia 8.5%

O=C1/C(=C/c2ccc([N+](=O)[O-])s2)Oc2cc(Cl)ccc21
active: SK-MEL-2 melanoma -49.9% | SN12C renal -2.52% | UO-31 renal -92% | TK-10 renal -26.8% | ACHN renal -70.5% | CCRF-CEM leukemia -9.78% | MOLT-4 leukemia 2.92%
inactive: CAKI-1 renal 52.8% | A498 renal 102%

O=C1CC(SC(=S)C2CCCC2=O)C(=O)N1 (configuration not stated)
inactive: SK-MEL-2 melanoma 96.9% | SN12C renal 99.3% | UO-31 renal 92.3% | TK-10 renal 108% | ACHN renal 103% | CAKI-1 renal 102% | A498 renal 100% | CCRF-CEM leukemia 101% | MOLT-4 leukemia 96.5%

CC1C(=NC(=O)c2cnccn2)C(C)C(c2ccc(Cl)cc2)NC1c1ccncc1 (configuration not stated)
inactive: SK-MEL-2 melanoma 104% | EKVX NSCLC 88.6% | SN12C renal 93.3% | TK-10 renal 130% | ACHN renal 91.5% | A498 renal 115% | CCRF-CEM leukemia 79.5% | MOLT-4 leukemia 78.5%

From PubChem BioAssay (NCI)
